This passage reports log2 fold change results from the supplement of paper PMC10849652.

The full data set covers some 7,900 targets. This sample favours those with a hit. About 0.6% of all pairs of compound and target were hits. Unmarked numbers belong to inactive results.

Sequence of UniProt O95602 (O95602 whole entry, looked up): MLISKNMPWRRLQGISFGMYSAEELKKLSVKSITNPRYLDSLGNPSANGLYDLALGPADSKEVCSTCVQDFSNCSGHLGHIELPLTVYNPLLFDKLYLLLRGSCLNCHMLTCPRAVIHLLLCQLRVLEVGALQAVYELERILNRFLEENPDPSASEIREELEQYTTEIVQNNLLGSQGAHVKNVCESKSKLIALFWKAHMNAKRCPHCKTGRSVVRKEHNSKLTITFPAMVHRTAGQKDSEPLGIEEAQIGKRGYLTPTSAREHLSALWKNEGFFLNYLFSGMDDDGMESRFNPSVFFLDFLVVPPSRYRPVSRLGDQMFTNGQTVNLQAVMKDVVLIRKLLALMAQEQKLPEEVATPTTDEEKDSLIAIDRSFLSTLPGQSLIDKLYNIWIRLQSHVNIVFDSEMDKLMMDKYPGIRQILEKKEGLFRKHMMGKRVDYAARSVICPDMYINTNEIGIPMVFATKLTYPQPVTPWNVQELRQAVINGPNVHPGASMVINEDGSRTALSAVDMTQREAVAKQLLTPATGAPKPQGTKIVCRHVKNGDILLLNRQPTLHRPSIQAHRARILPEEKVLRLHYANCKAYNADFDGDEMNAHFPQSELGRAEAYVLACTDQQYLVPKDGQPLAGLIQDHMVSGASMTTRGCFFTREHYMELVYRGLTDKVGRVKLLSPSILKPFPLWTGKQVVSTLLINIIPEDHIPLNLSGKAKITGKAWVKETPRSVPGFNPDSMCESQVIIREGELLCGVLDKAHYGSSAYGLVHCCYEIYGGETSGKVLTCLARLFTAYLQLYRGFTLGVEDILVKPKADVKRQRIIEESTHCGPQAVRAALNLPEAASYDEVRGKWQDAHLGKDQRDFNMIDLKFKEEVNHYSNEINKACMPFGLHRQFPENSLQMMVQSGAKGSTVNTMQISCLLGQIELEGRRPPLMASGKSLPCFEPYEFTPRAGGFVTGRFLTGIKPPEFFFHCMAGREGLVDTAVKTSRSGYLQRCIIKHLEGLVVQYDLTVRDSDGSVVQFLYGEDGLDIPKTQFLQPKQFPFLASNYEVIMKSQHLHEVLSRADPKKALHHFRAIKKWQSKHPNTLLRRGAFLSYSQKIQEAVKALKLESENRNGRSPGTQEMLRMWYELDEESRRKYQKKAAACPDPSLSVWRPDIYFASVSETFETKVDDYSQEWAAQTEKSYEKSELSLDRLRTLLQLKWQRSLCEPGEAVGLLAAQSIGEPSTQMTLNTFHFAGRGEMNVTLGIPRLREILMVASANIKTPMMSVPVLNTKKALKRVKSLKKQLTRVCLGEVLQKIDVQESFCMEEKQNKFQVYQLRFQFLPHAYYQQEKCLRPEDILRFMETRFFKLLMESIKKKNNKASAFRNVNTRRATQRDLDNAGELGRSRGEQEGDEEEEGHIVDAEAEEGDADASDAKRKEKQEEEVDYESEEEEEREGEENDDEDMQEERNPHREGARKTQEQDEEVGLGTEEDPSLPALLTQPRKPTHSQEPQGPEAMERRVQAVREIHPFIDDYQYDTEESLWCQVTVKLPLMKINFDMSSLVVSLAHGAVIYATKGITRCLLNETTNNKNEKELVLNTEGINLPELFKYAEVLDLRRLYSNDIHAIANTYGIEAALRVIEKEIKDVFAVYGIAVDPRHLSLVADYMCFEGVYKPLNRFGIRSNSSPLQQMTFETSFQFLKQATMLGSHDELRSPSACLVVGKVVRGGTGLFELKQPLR
Sequence of UniProt O95613 (O95613 whole entry, looked up): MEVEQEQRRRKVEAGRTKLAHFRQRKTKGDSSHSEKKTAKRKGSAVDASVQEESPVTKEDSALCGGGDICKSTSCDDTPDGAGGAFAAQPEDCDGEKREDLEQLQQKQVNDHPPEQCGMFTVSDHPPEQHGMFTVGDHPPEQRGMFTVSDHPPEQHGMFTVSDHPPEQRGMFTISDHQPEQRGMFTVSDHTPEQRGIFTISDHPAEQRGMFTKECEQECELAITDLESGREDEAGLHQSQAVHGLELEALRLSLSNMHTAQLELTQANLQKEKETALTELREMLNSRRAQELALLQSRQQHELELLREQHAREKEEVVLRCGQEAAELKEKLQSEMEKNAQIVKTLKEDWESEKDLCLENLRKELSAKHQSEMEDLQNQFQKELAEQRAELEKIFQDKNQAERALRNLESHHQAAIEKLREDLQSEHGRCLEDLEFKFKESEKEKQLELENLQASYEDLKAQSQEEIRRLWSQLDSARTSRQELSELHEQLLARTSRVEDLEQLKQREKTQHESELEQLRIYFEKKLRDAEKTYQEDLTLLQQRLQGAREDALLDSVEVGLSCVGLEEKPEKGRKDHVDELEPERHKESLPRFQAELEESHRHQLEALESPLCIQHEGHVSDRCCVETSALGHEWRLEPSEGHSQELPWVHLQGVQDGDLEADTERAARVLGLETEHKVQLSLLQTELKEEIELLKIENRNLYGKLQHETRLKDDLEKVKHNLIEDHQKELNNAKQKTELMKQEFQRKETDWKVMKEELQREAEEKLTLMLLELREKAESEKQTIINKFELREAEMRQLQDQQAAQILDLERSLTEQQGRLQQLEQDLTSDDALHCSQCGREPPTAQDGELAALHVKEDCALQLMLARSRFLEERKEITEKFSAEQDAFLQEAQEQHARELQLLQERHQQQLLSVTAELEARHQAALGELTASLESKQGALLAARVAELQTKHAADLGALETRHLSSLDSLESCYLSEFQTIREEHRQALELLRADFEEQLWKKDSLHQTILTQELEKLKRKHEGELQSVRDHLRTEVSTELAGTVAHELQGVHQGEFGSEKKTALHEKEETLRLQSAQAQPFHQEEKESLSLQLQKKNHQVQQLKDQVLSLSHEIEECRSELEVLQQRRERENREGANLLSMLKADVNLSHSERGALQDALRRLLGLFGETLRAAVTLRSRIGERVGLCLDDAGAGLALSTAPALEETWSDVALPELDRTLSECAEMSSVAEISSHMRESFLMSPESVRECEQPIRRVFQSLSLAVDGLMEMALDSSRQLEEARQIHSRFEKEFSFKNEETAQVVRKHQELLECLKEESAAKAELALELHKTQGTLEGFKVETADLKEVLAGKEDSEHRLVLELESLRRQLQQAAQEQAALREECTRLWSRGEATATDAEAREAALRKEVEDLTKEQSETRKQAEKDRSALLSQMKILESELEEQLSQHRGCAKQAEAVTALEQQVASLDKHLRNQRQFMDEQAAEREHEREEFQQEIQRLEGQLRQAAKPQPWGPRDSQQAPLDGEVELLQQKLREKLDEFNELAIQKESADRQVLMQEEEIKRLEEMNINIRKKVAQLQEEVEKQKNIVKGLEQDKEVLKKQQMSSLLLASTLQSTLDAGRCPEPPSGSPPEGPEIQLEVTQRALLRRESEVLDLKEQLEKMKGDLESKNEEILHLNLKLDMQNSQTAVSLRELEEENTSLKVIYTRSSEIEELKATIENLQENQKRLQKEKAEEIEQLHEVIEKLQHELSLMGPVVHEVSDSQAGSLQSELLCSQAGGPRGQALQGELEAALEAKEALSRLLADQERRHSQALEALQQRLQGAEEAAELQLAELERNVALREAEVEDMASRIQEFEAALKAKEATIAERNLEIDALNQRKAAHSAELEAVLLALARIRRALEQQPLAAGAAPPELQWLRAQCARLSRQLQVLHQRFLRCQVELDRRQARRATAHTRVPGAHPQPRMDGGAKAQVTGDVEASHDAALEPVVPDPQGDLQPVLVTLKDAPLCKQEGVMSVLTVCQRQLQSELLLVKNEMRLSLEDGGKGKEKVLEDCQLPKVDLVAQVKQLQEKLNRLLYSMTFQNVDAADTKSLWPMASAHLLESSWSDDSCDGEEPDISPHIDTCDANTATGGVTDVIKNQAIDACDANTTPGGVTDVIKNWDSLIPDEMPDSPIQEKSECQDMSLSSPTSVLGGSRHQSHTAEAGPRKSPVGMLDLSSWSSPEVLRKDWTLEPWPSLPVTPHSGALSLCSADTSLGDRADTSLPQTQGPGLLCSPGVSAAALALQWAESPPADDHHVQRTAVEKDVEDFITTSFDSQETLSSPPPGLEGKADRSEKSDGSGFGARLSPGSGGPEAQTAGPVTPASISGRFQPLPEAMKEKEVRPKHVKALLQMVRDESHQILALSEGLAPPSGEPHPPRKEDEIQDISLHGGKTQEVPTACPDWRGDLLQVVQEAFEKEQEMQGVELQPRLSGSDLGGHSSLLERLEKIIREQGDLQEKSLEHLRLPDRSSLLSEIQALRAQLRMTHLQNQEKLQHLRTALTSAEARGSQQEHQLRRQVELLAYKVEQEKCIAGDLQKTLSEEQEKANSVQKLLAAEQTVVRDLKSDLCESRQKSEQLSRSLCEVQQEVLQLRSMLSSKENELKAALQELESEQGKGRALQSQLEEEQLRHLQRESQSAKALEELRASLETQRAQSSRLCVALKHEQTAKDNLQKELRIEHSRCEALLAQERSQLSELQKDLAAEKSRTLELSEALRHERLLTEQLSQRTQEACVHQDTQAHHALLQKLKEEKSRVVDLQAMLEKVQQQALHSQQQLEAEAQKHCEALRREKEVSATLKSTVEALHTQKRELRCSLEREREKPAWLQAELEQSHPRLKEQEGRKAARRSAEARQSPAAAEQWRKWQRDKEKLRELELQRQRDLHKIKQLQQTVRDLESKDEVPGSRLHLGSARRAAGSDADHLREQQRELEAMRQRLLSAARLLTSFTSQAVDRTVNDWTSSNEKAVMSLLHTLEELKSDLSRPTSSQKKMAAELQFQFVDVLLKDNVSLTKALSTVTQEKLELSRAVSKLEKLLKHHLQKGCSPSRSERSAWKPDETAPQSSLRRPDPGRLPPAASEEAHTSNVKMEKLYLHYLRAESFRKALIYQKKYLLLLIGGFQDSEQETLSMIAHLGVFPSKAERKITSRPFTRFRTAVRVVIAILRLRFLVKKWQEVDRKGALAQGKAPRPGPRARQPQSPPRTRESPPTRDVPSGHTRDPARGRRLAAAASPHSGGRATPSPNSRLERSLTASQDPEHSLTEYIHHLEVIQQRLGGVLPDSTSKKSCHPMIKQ
Sequence of UniProt Q15004 (Q15004 whole entry, looked up): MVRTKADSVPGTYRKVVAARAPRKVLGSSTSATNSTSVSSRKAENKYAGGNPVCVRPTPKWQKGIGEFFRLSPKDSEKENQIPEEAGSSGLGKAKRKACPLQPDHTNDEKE

Compound in the first assay: CC[C@@H]1C(=O)N(C)c2cnc(Nc3ccc(C(=O)NC4CCN(C)CC4)cc3OC)nc2N1C1CCCC1
Briefly: log2 fold change, soluble protein after heating vs DMSO (PISA); higher = thermal stabilisation; K562 cells, 10 uM, 30 min; active = over 0.2 and 3.5 SD of the protein, either way, in both replicates (recomputed). The gist of the method: (§1)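 K562 cells (2×10^6 cells/mL) were treated with 10 μM compound for 30 min, and aliquots were heated for 3 min over 48°C-58°C. Pooled aliquots were extracted in PBS with 0.5% NP-40 at 4°C, and the supernatant after 21,000xg for 90 min was measured by TMTpro 16plex LC-MS/MS with channel sums equalised. Reported thermal stability, relative to control samples and from duplicates, is a log2 fold change.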
Take PYGB (UniProt P11216): the log2 fold change is -0.199.

For the target PLCB3 (UniProt Q01970), the log2 fold change was -0.05.

On to POLR2M (UniProt P0CAP2), for which the log2 fold change is 0.084.

On to PEX16 isoform 2 (UniProt Q9Y5Y5), for which the log2 fold change is -0.065.

With PTPA (UniProt A6PVN8), the log2 fold change was 0.051.

PARN (UniProt O95453): the log2 fold change is -0.146.

PKM (UniProt P14618): the log2 fold change was 0.018.

Consider PRIM1 (UniProt P49642), for which the log2 fold change is -0.097.

Take PCK2 (UniProt Q16822): the log2 fold change was 0.012.

For the target POLR2G (UniProt P62487), the log2 fold change is 0.215.

In the case of PTDSS1 (UniProt P48651), the log2 fold change was 0.004.

With PHKA2 (UniProt P46019), the log2 fold change was -0.049.

For PISD (UniProt Q9UG56), the log2 fold change is -0.136.

Take PIP4P1 isoform 2 (UniProt Q86T03): the log2 fold change was -0.058.

Turning to PGGT1B (UniProt P53609), the log2 fold change is 0.056.

Turning to PCLAF (UniProt Q15004), the log2 fold change was 0.085.

Consider POLR3K (UniProt Q9Y2Y1), for which the log2 fold change is -0.077.

As for POLR2K (UniProt P53803), the log2 fold change was -0.259.

Regarding PCBP1 (UniProt Q15365), the log2 fold change is -0.1.

Take PCNT (UniProt O95613): the log2 fold change was 0.08.

For the target PTGR2 (UniProt Q8N8N7), the log2 fold change was 1.1 (active).

For PLIN2 (UniProt Q99541), the log2 fold change was -0.173.

As for PDCD6 (UniProt O75340), the log2 fold change is -0.157.

For the target PYGL (UniProt P06737), the log2 fold change was -0.091.

Regarding POTEI (UniProt P0CG38), the log2 fold change is -0.009.

For the target POLR1A (UniProt O95602), the log2 fold change is 0.059.

Turning to POMP (UniProt Q9Y244), the log2 fold change was 0.097.

For the target PPP2R5E (UniProt Q16537), the log2 fold change was -0.259 (active).

PSMA3 (UniProt P25788): the log2 fold change was 0.067.

Regarding PRPF3 (UniProt O43395), the log2 fold change was -0.114.

As to PNPLA8 (UniProt Q9NP80), the log2 fold change was -0.048.

On to PRMT3 (UniProt O60678), for which the log2 fold change was -0.126.

As for PRIM2 (UniProt P49643), the log2 fold change was -0.119.

Regarding PFAS (UniProt O15067), the log2 fold change is -0.04.

For the target PARL (UniProt Q9H300), the log2 fold change was -0.059.

As to PDPK1 (UniProt O15530), the log2 fold change was -0.136.

Regarding PTPA (UniProt Q15257), the log2 fold change is -0.007.

Compound in another assay: CC[C@@H]1C(=O)N(C)c2cnc(Nc3ccc(C(=O)N[C@H]4CC[C@H](N5CCN(CC6CC6)CC5)CC4)cc3OC)nc2N1C(C)C [volasertib]
Described as above. The gist of the method: as §1
On to PYGB (UniProt P11216), for which the log2 fold change was -0.572 (active).

PLCB3 (UniProt Q01970): the log2 fold change is -0.037.

Turning to POLR2M (UniProt P0CAP2), the log2 fold change was 0.026.

For PEX16 isoform 2 (UniProt Q9Y5Y5), the log2 fold change was -0.138.

Take PTPA (UniProt A6PVN8): the log2 fold change is -0.041.

On to PARN (UniProt O95453), for which the log2 fold change was -0.401 (active).

For PKM (UniProt P14618), the log2 fold change is 0.037.

For the target PRIM1 (UniProt P49642), the log2 fold change is -0.249.

In the case of PCK2 (UniProt Q16822), the log2 fold change was -0.076.

As for POLR2G (UniProt P62487), the log2 fold change was 0.276.

With PTDSS1 (UniProt P48651), the log2 fold change was 0.009.

PHKA2 (UniProt P46019): the log2 fold change is -0.094.

As for PISD (UniProt Q9UG56), the log2 fold change is -0.117.

In the case of PIP4P1 isoform 2 (UniProt Q86T03), the log2 fold change is 0.112.

As to PGGT1B (UniProt P53609), the log2 fold change is 0.098.

With PCLAF (UniProt Q15004), the log2 fold change was 0.124.

Turning to POLR3K (UniProt Q9Y2Y1), the log2 fold change was 0.056.

In the case of POLR2K (UniProt P53803), the log2 fold change is -0.002.

Turning to PCBP1 (UniProt Q15365), the log2 fold change is -0.268 (active).

With PCNT (UniProt O95613), the log2 fold change was 0.131.

For the target PTGR2 (UniProt Q8N8N7), the log2 fold change was 1.27 (active).

PLIN2 (UniProt Q99541): the log2 fold change was -0.259.

For the target PDCD6 (UniProt O75340), the log2 fold change is -0.283 (active).

For PYGL (UniProt P06737), the log2 fold change is -0.262 (active).

Consider POTEI (UniProt P0CG38), for which the log2 fold change is -0.009.

With POLR1A (UniProt O95602), the log2 fold change is 0.071.

Turning to POMP (UniProt Q9Y244), the log2 fold change is -0.049.

Turning to PPP2R5E (UniProt Q16537), the log2 fold change is -0.404 (active).

On to PSMA3 (UniProt P25788), for which the log2 fold change was 0.134.

Take PRPF3 (UniProt O43395): the log2 fold change is -0.34 (active).

Regarding PNPLA8 (UniProt Q9NP80), the log2 fold change is -0.184.

Regarding PRMT3 (UniProt O60678), the log2 fold change is -0.411 (active).

For the target PRIM2 (UniProt P49643), the log2 fold change was -0.285 (active).

Turning to PFAS (UniProt O15067), the log2 fold change was -0.124.

In the case of PARL (UniProt Q9H300), the log2 fold change was -0.008.

As for PDPK1 (UniProt O15530), the log2 fold change is -0.232.

Consider PTPA (UniProt Q15257), for which the log2 fold change was 0.004.
